Measurements as given in publication PMC12864922, “TDP-43 directly inhibits mRNA accumulation in neurites through modulation of mRNA stability”.
Changes are numbered by the printed parent chain. Whole data set: some 9,900 sequences, median “r (bound/input frequency ratio)” near 0.7, cut for the highest 2% near 6.5. This excerpt belongs to a sample that is enriched for the highest values.

B1: ENSMUSG00000031028.294|Tub|205:209 (ssRNA)
RNA: GGGAGUUCUACAGUCCGACGAUCGCUUCGAUAUCCGCAUGCUAUAGAUUUCCCAGGUUGGACACUCGACGAAAGGCACACCUGCUGCAGCAGGUUCUGACACACCUGAGCCAUACAUUGCCAUCAGAGAACCCUCAGCGAGGUAGCCUUUGUUUACAGUCUAGUUUCUAGAGGGCAGUAGGACUUCCAUGCUGGGGCUGGCCUAUCUCCUGAUGAAAGAUUACAGUGCCAUCUCCUUCCCAUAGUUCACACACUGCCCUCCCUCCCUGACUUUAUAGGGAGAAAUCUCCUGACAUUAGAGGUGCUCUUGCGGUCGCACUAGUGUGGAAUUCUCGGGUGUCAAGG
B2: ENSMUSG00000032194.156|Kank2|226:232 (ssRNA)
RNA: GGGAGUUCUACAGUCCGACGAUCGCUUCGAUAUCCGCAUGCUAAAAAAAGAAAAAAGGCCAUUCCGGAGUGACUCCCAGCAUCACAGCCCAGAACCUCCUCCUCAAAGGAGAGUAAACAGAGACUGUGAUACUGACCAAGUACAGGCGCUCGCUAUGAAGCCCAUAUGUUCCUGAUUAAGAGCUGGCUGGCCUCAGAGCACUCCCAGAACUAGCUUAAAGUGACAGGCUUUGCUGAAAUCCAAAGGGACAAAAGAGUAGUUUUAUGUUACACACAUUGUUUUUAAUGCCCUGGAGCUCCUGCUCUCUUGCGGUCGCACUAGUGUGGAAUUCUCGGGUGUCAAGG
B3: ENSMUSG00000061578.741|Ksr2 (ssRNA)
RNA: GGGAGUUCUACAGUCCGACGAUCGCUUCGAUAUCCGCAUGCUAUUUAAAUACCUGCUGCAGGCCUCCCAUCUCUGGCUCUUUGUUUCCACUCUGGCCCAAGUUUGAGUCUCCAUAUGGGCCCUUCCUGUCCUCAUGCCCUGCCUGUCUUCAUUCCACCCAUCCACCCUCCUAAGGAUUGGUCUUGUUCCGAGAGUGAUCCUGGUAACGCCAAGCCUCCCUCUGCCCCUGUGUUGGCUUCUGUGACGGACUACCACACACCAAGAGGUUUUUCACAGUGAAGAUGUAUGCUCUCACCAUCCUACCUCUUGCGGUCGCACUAGUGUGGAAUUCUCGGGUGUCAAGG
B4: ENSMUSG00000061578.701|Ksr2|49:53 (ssRNA)
RNA: GGGAGUUCUACAGUCCGACGAUCGCUUCGAUAUCCGCAUGCUAUACUCCCAGAUCUGGGGUGAUCUCUUGAGGUGCCUUCCUGUAGUCUCUACACACAUCUUCUUCUAAGACCACUAAUAACACCGCCUUUCUCCUUGAUCCGGGCCUCAGACCUCUUCAGAGAUUCUUUCUCUGAAUGUACGUGGGGGACUCCAACAGAUGUUGGGAGAAGACUCAAUAUGAGCAUACGGGGUCAUUGUUCAAUCCUGUAUCAAGACCUUGGAGUUGUCUAAGGCUGUGGGUUUUAAAUACCUGCUGCAGGCCUCUUGCGGUCGCACUAGUGUGGAAUUCUCGGGUGUCAAGG
B5: ENSMUSG00000061578.1460|Ksr2|78:82 (ssRNA)
RNA: GGGAGUUCUACAGUCCGACGAUCGCUUCGAUAUCCGCAUGCUAGAUGGAUGAAUGGAUGGGUAGGUGGGUAGAUAGGUAUAUGAAUGAAUGGAUGAAUGGAUGGGUGAAUGGAUGGAUAGCAUACUGAAUAAAUGGAUGGAUGGAUGGAUUGAUUUGUGAAUGAAUGGAUGAAUGGAUGGGUAGGUGGGUGGAUGCAUAGGCAAGUAGAUGAAUGAAUAUGUGGGUAGAAGGGUGAGUGGGUGGAUGAAUGGAUGGAUAGGUUGGUAGGUUAAUGUAUUCGUGGAUGGGUGAAUGGAUGGAUGCUCUUGCGGUCGCACUAGUGUGGAAUUCUCGGGUGUCAAGG
B6: ENSMUSG00000061578.1461|Ksr2|72:76 (ssRNA)
RNA: GGGAGUUCUACAGUCCGACGAUCGCUUCGAUAUCCGCAUGCUAUGAAUGGAUGGGUAGGUGGGUAGAUAGGUAUAUGAAUGAAUGGAUGAAUGGAUGGGUGAAUGGAUGGAUAGCAUACUGAAUAAAUGGAUGGAUGGAUGGAUUGAUUUGUGAAUGAAUGGAUGAAUGGAUGGGUAGGUGGGUGGAUGCAUAGGCAAGUAGAUGAAUGAAUAUGUGGGUAGAAGGGUGAGUGGGUGGAUGAAUGGAUGGAUAGGUUGGUAGGUUAAUGUAUUCGUGGAUGGGUGAAUGGAUGGAUGGAUAGACUCUUGCGGUCGCACUAGUGUGGAAUUCUCGGGUGUCAAGG
B7: ENSMUSG00000061578.1457|Ksr2|1:5;96:100 (ssRNA)
RNA: GGGAGUUCUACAGUCCGACGAUCGCUUCGAUAUCCGCAUGCUACAUACUGAAUGAAUGGAUGAUGGAUGAAUGGAUGGGUAGGUGGGUAGAUAGGUAUAUGAAUGAAUGGAUGAAUGGAUGGGUGAAUGGAUGGAUAGCAUACUGAAUAAAUGGAUGGAUGGAUGGAUUGAUUUGUGAAUGAAUGGAUGAAUGGAUGGGUAGGUGGGUGGAUGCAUAGGCAAGUAGAUGAAUGAAUAUGUGGGUAGAAGGGUGAGUGGGUGGAUGAAUGGAUGGAUAGGUUGGUAGGUUAAUGUAUUCGUGGACUCUUGCGGUCGCACUAGUGUGGAAUUCUCGGGUGUCAAGG
B8: ENSMUSG00000061578.1464|Ksr2 (ssRNA)
RNA: GGGAGUUCUACAGUCCGACGAUCGCUUCGAUAUCCGCAUGCUAGGUAGAUAGGUAUAUGAAUGAAUGGAUGAAUGGAUGGGUGAAUGGAUGGAUAGGUAUGUGAAUAAAUGGAUGGAUGGAUGGAUUGAUUUGUGAAUGAAUGGAUGAAUGGAUGGGUAGGUGGGUGGAUGCAUAGGCAAGUAGAUGAAUGAAUAUGUGGGUAGAAGGGUGAGUGGGUGGAUGAAUGGAUGGAUAGGUUGGUAGGUUAAUGUAUUCGUGGAUGGGUGAAUGGAUGGAUGGAUAGAUAGAUGGGAAGGUGGAUGCUCUUGCGGUCGCACUAGUGUGGAAUUCUCGGGUGUCAAGG
B9: ENSMUSG00000061578.1464|Ksr2|54:58 (ssRNA)
RNA: B8 RNA with G97C, U98A, A99U, U100A, G101C

Molecular target: TDP-43 (Homo sapiens, UniProt Q13148 1-414)
Test: RNA Bind-n-Seq with designed 260-mer pool; 25 mM Tris-HCl, 150 mM KCl, 3 mM MgCl2, BSA (printed 500 mg/mL), 20 units/mL SUPERase IN; pH not stated; 500 nM RNA pool, 1 h, 4 C; TDP-43 5, 50, 500 nM; high values mean tight binding
Conditions: protein: recombinant; tags: SBP (GST cleaved off with PreScission; pGEX-GST-SBP)
Method in brief: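 For each oligo, R gives binding as its mapped-read-normalized abundance after pulldown divided by its abundance in input. Bead-captured SBP-tagged TDP-43 (5, 50 or 500 nM) was incubated with 500 nM of an in vitro-transcribed 260-nt 3′ UTR oligo pool for 1 h at 4 °C in 25 mM Tris-HCl, 150 mM KCl, 3 mM MgCl2, BSA and SUPERase IN on streptavidin beads. Washed, biotin-eluted RNA was reverse transcribed, PCR-amplified and sequenced.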

TDP-43, sequence (Q13148 whole entry): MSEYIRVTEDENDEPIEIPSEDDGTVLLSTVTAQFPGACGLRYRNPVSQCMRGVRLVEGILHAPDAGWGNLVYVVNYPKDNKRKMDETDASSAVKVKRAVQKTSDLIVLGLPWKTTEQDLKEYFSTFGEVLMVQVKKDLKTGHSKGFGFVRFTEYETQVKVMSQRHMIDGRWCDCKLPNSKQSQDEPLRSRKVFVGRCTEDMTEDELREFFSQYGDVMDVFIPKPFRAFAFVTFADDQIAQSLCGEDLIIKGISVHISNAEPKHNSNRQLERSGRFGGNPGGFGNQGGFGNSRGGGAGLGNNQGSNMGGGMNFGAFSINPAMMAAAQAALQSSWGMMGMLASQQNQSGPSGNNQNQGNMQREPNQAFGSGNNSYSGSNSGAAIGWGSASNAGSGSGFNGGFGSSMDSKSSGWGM

Binder | binding signal
B1 | 0.471 R (bound/input frequency ratio)
B2 | 0.257 R (bound/input frequency ratio)
B3 | 2.01 R (bound/input frequency ratio)
B4 | 0.26 R (bound/input frequency ratio)
B5 | 5.37 R (bound/input frequency ratio)
B6 | 4.58 R (bound/input frequency ratio)
B7 | 5.06 R (bound/input frequency ratio)
B8 | 5.55 R (bound/input frequency ratio)
B9 | 7.9 R (bound/input frequency ratio)
